Experimental data from the supplement of paper PMC6555819.

Assays:
Test in all cases: PBM binding z-score (relative to random genomic background probes); higher = stronger binding; sequences stand for … in GC…GCGATTGACAGCGTAGAATGAAGG
[1] = tested on: FXR:RXRa (NR concentration 270 nM, RXRa partner concentration 90 nM)
Procedure, shortened: (§1)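 Antibodies against each partner of ligand-free nuclear receptor dimers (one per run) detected binding on custom Agilent 4×180K protein-binding microarrays after 1 h incubation. The double-stranded probes had 34-nt variable regions carrying direct-repeat seeds, single-nucleotide variants, half-site ablations and random human genomic background sequences. Binding z-scores, from regression-normalized fluorescence, use the random background probes as reference.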

[2] = tested on: LXRa:RXRa (NR concentration 270 nM, RXRa partner concentration 90 nM)
Procedure, shortened: as §1

[3] = tested on: LXRa homodimer (NR concentration 270 nM)
Procedure, shortened: as §1

[4] = tested on: LXRb:RXRa (NR concentration 270 nM, RXRa partner concentration 90 nM)
Procedure, shortened: as §1

[5] = tested on: LXRb homodimer (NR concentration 270 nM)
Procedure, shortened: as §1

[6] = tested on: PPARa:RXRa (NR concentration 270 nM, RXRa partner concentration 90 nM)
Procedure, shortened: as §1

[7] = tested on: PPARg:RXRa (NR concentration 180 nM, RXRa partner concentration 90 nM)
Procedure, shortened: as §1

[8] = tested on: PPARg:RXRa 270nM:90nM, anti-RXR (NR concentration 270 nM, RXRa partner concentration 90 nM)
Procedure, shortened: as §1

[9] = tested on: PPARg:RXRa 30nM:10nM, anti-RXR (NR concentration 30 nM, RXRa partner concentration 10 nM)
Procedure, shortened: as §1

[10] = tested on: PPARg:RXRa 90nM:30nM, anti-RXR (NR concentration 90 nM, RXRa partner concentration 30 nM)
Procedure, shortened: as §1

| Sequence | PBM binding z-score [1] | PBM binding z-score [2] | PBM binding z-score [3] | PBM binding z-score [4] | PBM binding z-score [5] | PBM binding z-score [6] | PBM binding z-score [7] | PBM binding z-score [8] | PBM binding z-score [9] | PBM binding z-score [10] |
| --- | --- | --- | --- | --- | --- | --- | --- | --- | --- | --- |
| CAAACTAGGTCACAGAGGTCAAGGTCCGTGCGTA | 7.39 | 6.46 | 5.6 | 5.68 | 1.33 | 6.48 | 10.1 | 8.21 | 6.84 | 8.39 |
| TCGGGTAGGTTAGGGGCATTCAGAATGGCGTCGA | 1.49 | 1.32 | 0.575 | 2.21 | 1.8 | 1.85 | 0.499 | 1.7 | 1.98 | 1.74 |
| GCATATAGGTAATACAAGCTGAAAGTCCGATTGT | -0.216 | -0.314 | -0.237 | -0.399 | -0.434 | 0.493 | 0.856 | 0.592 | 0.14 | 0.385 |
| TTACCAAGGTGAAAGGTCGTAGATGCACGCCTTG | 3.65 | 3.02 | -0.241 | 2.66 | -0.86 | 5.51 | 8.66 | 8.09 | 7.58 | 8.56 |
| AATACAGGGTCACTAGGCCAGAGTCGGTACGAAT | 6.27 | 4.74 | 0.695 | 3.82 | 0.88 | 5.61 | 8.1 | 6.36 | 3.03 | 5.2 |
| AATACAGGGTCATCGTAGTCCAGAGTACGCACAG | 7.48 | 6.18 | 2.88 | 4.83 | 1.9 | 6.32 | 7.13 | 6.38 | 2.86 | 4.99 |
| CAAACTAGATCACGAAAGGTCAAAGTCGAATGAC | 5.13 | 5.95 | 5.88 | 5.7 | 2.42 | 5.61 | 4.16 | 5.04 | 2.26 | 3.98 |
| CCTAGTTGGTCAGGAGCTCACACACCGGATATGA | -0.0186 | -0.0451 | 0.119 | -0.266 | 0.143 | -0.0186 | 0.636 | 0.361 | -0.291 | -0.0665 |
| CGCCCAAGGTCATAGGAGGTCAGTGAAGACAGAT | 7.29 | 7.31 | 4.78 | 6.09 | 0.731 | 5.8 | 5.24 | 5.41 | 2.05 | 4.11 |
| ATACCAAGGTGATCGTGATGTCGTTGATACTAAC | 0.333 | 0.0372 | 0.013 | 0.116 | -0.0295 | 0.0573 | 0.279 | 0.281 | 0.217 | 0.0356 |
| GCTAGCAGGACATTTGGGTCACTCAATGACGGGC | 0.0183 | -0.0744 | -0.248 | -0.0431 | -0.72 | 1.31 | 0.997 | 0.479 | -0.424 | -0.0664 |
| AGTCAAAGTGCACTAGGTAACGTAAGATTCAGCT | -0.308 | -0.0298 | -0.372 | -0.0247 | -0.424 | 1.85 | 3.36 | 3.28 | 1.04 | 1.89 |
| ATATGTAGGTTAAGGGTCATTTAGGTTGGTTCGC | 5.62 | 4.94 | 3.45 | 4.87 | 1.82 | 6.75 | 11.6 | 9.62 | 10.6 | 11 |
| TTACCAAGGTGAAGGTCGATGATCCCTCTGTAGA | 1.25 | 0.976 | -0.361 | 1.1 | -0.706 | 2.27 | 2.29 | 3.58 | 1.74 | 3.24 |
| TCATATAGATAATACAGGTGAAAGTCGGCATCTA | 1.28 | 0.946 | 0.247 | 1.08 | 0.215 | 1.53 | 1.36 | 2.47 | 4.31 | 3.51 |
| TCTGCCAGGTCAGTTGGTCAGCTAACGAGCTGCC | 1.42 | 0.919 | -0.414 | 0.653 | 0.604 | 1.61 | -0.0729 | 1.28 | 1.13 | 0.918 |
| GCATATAGGTAGTACAAGGTGAAAGTCCGATTGT | 1.03 | 0.23 | -0.159 | 0.269 | -0.562 | 1.16 | 0.674 | 0.733 | 0.197 | 0.775 |
| TCTAGTTGGTCAAAGGTCACACAGTCGAAATGCG | 6.26 | 5.83 | 4 | 5.36 | 1.46 | 6.64 | 11.6 | 9.15 | 10 | 11.1 |
| TATACAGGTTCAAAGGCCAGAGTACGAATGTCGA | 3.17 | 4.13 | 2.06 | 2.27 | 1.19 | 3.41 | 2.89 | 3.54 | 1.9 | 2.88 |
| TCTATTAGTTGAAGCGCAACCGACGAGTCCGTTT | 0.428 | 0.488 | -0.0421 | 0.375 | 0.082 | 0.55 | -0.192 | 1.85 | 3.58 | 2.67 |
| ACTATTAGGTGAGACGAGGGCAACCGATAGGTTG | 1.3 | 0.503 | 0.00247 | 0.202 | -0.293 | 1.5 | 1.44 | 1.19 | 0.65 | 0.864 |
| CGTCCAAGGTCAAAGAGGTCAGTGAATGCCGAGT | 7.54 | 6.09 | 4.44 | 5.48 | 1.51 | 5.88 | 5.22 | 5.89 | 2.41 | 4.63 |
| CCTTACGGGTCACGAGGTTAAAGCACGACGAGCG | 7.54 | 4.81 | 0.696 | 4.3 | 0.192 | 6.28 | 7.86 | 7.25 | 3.78 | 6.28 |
| CCTAGCAGGCCAGTCTGGGTCACTCAAGGCTTGA | 0.876 | 0.686 | -0.81 | 0.487 | -1.44 | 2.13 | -0.179 | 0.439 | -1.1 | 0.0493 |
